Only some compounds are listed: those with a hit (about 2.4% of all), similar ones and a draw of the others.
SENP6 inh = SENP6 protease inhibition. Q9GZR1. Recombinant SENP6 catalytic domain, aminoluciferin luminescence. inhibition, % at 10 µM. hit rate 1.8% among 330,000;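 active means inhibition above about 50% at the single tested dose, limit read from the data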;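 further: plate controls were DMSO wells with enzyme for no effect and DMSO wells lacking enzyme for full effect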
SENP8 block-1 = inhibitors of human SENP8 protease; hit rate 1.2% among 330,000; inhibition, % at 10 µM; Q96LD8; purified SENP8, Z-RLRGG-aminoluciferin cleavage, luminescence; AID 2540; in the data active means inhibition above about 50%
SENP8 block-2 = SENP8 (human) protease inhibition; recombinant SENP8, Nedd8 substrate fluorescence; inhibition, % at 20 µM; hit rate 0.64% among 360,000; Q96LD8; in the data active means inhibition mostly above about 40%, no sharp cut-off; inactive means mostly below about 27%
SENP7 inh = blocks the human protease SENP7 | recombinant SENP7, Z-RLRGG-aminoluciferin luminescence, 40 min | AID 434973 | hit rate 1.5% among 330,000 | inhibition, % at 5 µM | Q9BQF6;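 active means inhibition above about 50% at the single test dose, limit read from the data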;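 further: plate controls were DMSO with enzyme for no effect and no enzyme buffer wells for full effect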
Target sequence (Q9BQF6 706-1050 limits assumed): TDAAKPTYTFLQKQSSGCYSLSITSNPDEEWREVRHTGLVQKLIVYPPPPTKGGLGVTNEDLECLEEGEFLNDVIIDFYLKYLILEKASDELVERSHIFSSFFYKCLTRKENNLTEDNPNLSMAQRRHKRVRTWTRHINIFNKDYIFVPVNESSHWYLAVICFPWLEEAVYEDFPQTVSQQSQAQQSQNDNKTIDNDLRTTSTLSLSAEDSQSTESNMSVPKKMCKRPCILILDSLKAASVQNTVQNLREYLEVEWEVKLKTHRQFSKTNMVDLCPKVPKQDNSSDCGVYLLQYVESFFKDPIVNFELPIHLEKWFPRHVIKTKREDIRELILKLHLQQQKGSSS
Platelet DG rel = platelet dense granule release activity. inhibition, %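 (compounds screened at 7.5 µM in platelet-rich plasma)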. human platelet-rich plasma, SFLLRN dense granule ATP release, luminescence. hit rate 0.22% among 300,000. AID 1663;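 active means mean replicate score, as percent of positive control, at or above 50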
SENP8 confirm = human SENP8 inhibition, confirmed. Recombinant SENP8, Z-RLRGG-aminoluciferin luminescence, 60 min. hit rate 40% among 6,200. AID 488912. shares compounds with SENP7 inh. inhibition, % at 12.5 µM;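 active means mean inhibition across replicates above about 50%, limit read from the data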
SENP6 conf = human SENP6 inhibition, confirmed; shares compounds with SENP7 inh; recombinant SENP6, Z-RLRGG-aminoluciferin luminescence; inhibition, % at 12.5 µM; hit rate 58% among 6,200
SENP7 confirm = human SENP7 inhibition, confirmed | hit rate 69% among 6,200 | recombinant SENP7, Z-RLRGG-aminoluciferin luminescence, 40 min | shares compounds with SENP7 inh | inhibition, % at 12.5 µM
Casp3 select = selectivity test for SENP inhibitors: human caspase-3 inhibition; AID 488918; purified caspase-3, Z-DEVD-aminoluciferin luminescence, 60 min; hit rate 60% among 6,200; inhibition, % at 12.5 µM; shares compounds with SENP7 inh;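 active means mean inhibition above about 50%, limit read from the data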;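 further: plate controls were enzyme with DMSO for no effect and wells without caspase-3 for full effect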
SENP luc ctr = luminescence interference (SENP counter-screen); shares compounds with SENP7 inh; Pre-incubated SENP8/Z-RLRGG-aminoluciferin, luciferase luminescence interference; inhibition, % at 12.5 µM; hit rate 39% among 6,200;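 active means mean inhibition above about 50% when retested at one dose, limit read from the data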;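 further: plate controls were DMSO wells with completed reaction for no effect and substrate without enzyme for full effect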
Starred values were filed as active, the others as inactive; i = inactive; · = no result shown.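 How the source made its calls, unless noted: active means mean inhibition above about 50% in the one-dose retest (limit read from the data); inactive means the rest.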

SMILES	SENP6 inh	SENP8 block-1	SENP8 block-2	SENP7 inh	Platelet DG rel	SENP8 confirm	SENP6 conf	SENP7 confirm	Casp3 select	SENP luc ctr
O=C(Oc1ccccc1)c1ccc(COC(=O)c2cnccn2)cc1	94.0*	75.9*	16.1	88.8*	41.1	-21.7	79.7*	97.3*	87.4*	85.1*
Cc1ccc(NC(=O)Nc2ccccc2C(=O)NCc2ccccc2)cc1	25.1	42.4	-145.4	72.7*	7.2	12.9	19.3	76.2*	56.3*	48.4
O=C(O)C1CC(c2ccccc2)=NO1 (configuration not stated)	-0.5	0.6	5.0	95.3*	-4.9	6.4	7.2	7.9	2.4	2.3
CCOC(=O)c1c(C)[nH]c(N=Nc2cccc(C)c2)c1C	62.4*	49.8	26.5	2.1	3.4	48.7	62.7*	78.2*	28.0	15.4
Cc1nnc(SCC(=O)OC2CC(C)CCC2C(C)C)[nH]c1=O (configuration not stated)	-8.0	-3.0	6.4	-2.1	-1.3	·	·	·	·	·
O=C(NC1CCCC1)C(c1ccncc1)N(C(=O)Cc1cccs1)c1cccc(F)c1 (configuration not stated)	-13.3	1.9	5.3	-7.3	-0.7	·	·	·	·	·
N=C1/C(=C/c2ccc(-c3cccc(C(=O)O)c3)o2)C(=O)N=C2SC(CC(=O)N3CCOCC3)=NN12	6.5	7.3	9.3	0.1	0.9	·	·	·	·	·
Cc1ccc(C(=O)Nc2ccncc2)cc1S(=O)(=O)N1CCCCC1	·	·	12.5	·	·	·	·	·	·	·
Brc1ccc(Cn2c(-c3ccc(Br)o3)nc3ccccc32)o1	·	·	-28.0	·	13.8	·	·	·	·	·
COc1ccc(-c2nsc3c(N4CCCCC4C)ncnc23)cc1 (configuration not stated)	87.8*	81.0*	-406.4	77.9*	-4.0	68.1*	71.3*	76.2*	76.3*	10.8
COc1ccc(-n2nc3ccccc3n2)cc1	-55.8	-21.6	3.9	-4.5	-3.2	·	·	·	·	·
Cc1cccc(C(=O)Nc2ccc3ccccc3c2)c1	83.0*	73.4*	6.6	74.9*	-6.8	74.0*	75.9*	93.9*	57.9*	29.9
Cc1sc2ncnc(SCC(=O)NCC3CCCO3)c2c1C (configuration not stated)	-3.0	3.6	-0.5	-4.0	·	·	·	·	·	·
Cc1cc(N/N=C/c2cccc(Br)c2)nc2ccccc12	42.5	5.5	-88.8	32.1	2.5	·	·	·	·	·
O=C(O)c1ccc(N/N=C/c2cc(Br)cs2)cc1	99.0*	96.7*	-28.6	99.7*	21.2	98.1*	98.9*	101.8*	45.5	97.2*
O=C(Nc1nc2c(s1)CCCC2)c1ccc(Br)s1	59.6*	43.8	-42.6	52.9*	2.8	9.1	49.1	86.2*	44.1	48.9
CCCCc1c(O)c2cccc3c2n(c1=O)CCC3	-15.6	-7.6	-39.3	8.7	4.4	·	·	·	·	·
O=C(Nc1ccc(CN2CCOCC2)cc1)c1cc2ccccc2o1	-7.9	-2.0	2.6	9.5	-2.6	·	·	·	·	·
CC1CN(c2nnc(NC(=O)c3ccccc3)s2)CC(C)O1 (configuration not stated)	5.1	1.4	-19.3	0.8	1.7	·	·	·	·	·
CCC(C)n1c(NC(=O)c2ccccc2)c(C#N)c2nc3ccccc3nc21 (configuration not stated)	90.0*	65.9*	i	44.2	-4.2	28.6	69.0*	45.6	2.7	0.3
Cc1nnc(-c2ccccc2)o1	-10.1	8.7	4.3	-7.3	-1.4	·	·	·	·	·
CCOC(=O)COc1cccc(C2NC(=O)c3ccccc3O2)c1 (configuration not stated)	-3.3	-6.2	-15.7	-1.8	-1.1	·	·	·	·	·
CC(C)(C)c1ccc(C(=O)COC(=O)CN2C(=O)NC3(CCCC3)C2=O)cc1	5.3	2.9	3.6	2.4	-17.3	·	·	·	·	·
Cc1cc(C)c(C(=O)c2ccccc2C(=O)O)c(C)c1	·	·	17.9	·	·	·	·	·	·	·
O=C(/C=C/c1ccc(Cl)cc1Cl)N1CCc2ccccc21	69.6*	51.2*	11.0	91.6*	11.2	35.1	31.1	25.7	64.0*	12.6
